What was measured:
Assay type in all cases: functional
[1] = test system: Plasmodium falciparum; assay: GSK_TCMDC: Inhibition of Plasmodium falciparum 3D7 in whole red blood cells, using parasite LDH activity as an index of growth. Test compounds present at 2uM
[2] = test system: Plasmodium falciparum; assay: GSK_TCMDC: Inhibition of Plasmodium falciparum Dd2 in whole red blood cells, using parasite LDH activity as an index of growth. Test compounds present at 2uM
[3] = test system: HepG2; assay: GSK_TCMDC: Percent inhibition of human HepG2 cell line. Test compounds present at 10uM.

SMILES | Inhibition [1] [%] | Inhibition [2] [%] | Inhibition [3] [%]
CCOC(=O)c1ccc(NC(=O)Nc2ccc(Cn3ncc(N4CCCNCC4)c(Cl)c3=O)cc2)cc1.O=C(O)C(F)(F)F | 88 | 58 | 2
Cc1cc(C(F)(F)F)n2nc(C(=O)N(Cc3cncn3Cc3cccc(F)c3)CC3CC3)cc2n1 | 100 | 92 | 0
Cc1cccc2nc(-c3ccc(-c4cccc(CN5CCC(CO)CC5)c4)s3)[nH]c12.O=C(O)C(F)(F)F | 99 | 61 | 20
CC(C)(C)[C@@H](Nc1ccc(C#N)c2ccccc12)C(=O)NC1(Cc2ccc(O)c(Br)c2)CCCC1 | 84 | 16 | 2
Fc1ccc(C=NN=c2cc[nH]c3ccccc23)cc1 | 100 | 100 | 21
CS(=O)(=O)O.c1ccc2c(CNCCCCCCNCc3c(OCC4CC4)ccc4ccccc34)c(OCC3CC3)ccc2c1 | 93 | 97 | 100
O=C(Nc1ccc(-c2oc(C(=O)NCCc3cccc(Cl)c3)cc2-c2ccncc2)cc1)Nc1cccc(Cl)c1.O=C(O)C(F)(F)F | 99 | 84 | 13
O=C(Nc1cccnc1)c1ccc(-c2cc3ccncc3cc2OC2CCNCC2)s1 | 97 | 12 | 0
Cc1[nH]c2ccccc2c1C(=O)C(C)Sc1nnc(-c2ccccc2F)o1 (stereo unspecified) | 99 | 99 | 24
CCC(CC)(Cc1ccccc1)NC(=O)[C@H](CC1CCCCC1)Nc1ccc(C#N)c2ccccc12.O=C(O)C(F)(F)F | 95 | 76 | 4
COc1ccc2[nH]c(C(=O)Nc3ccc4[nH]c(-c5ccccc5)nc4c3)cc2c1.O=C(O)C(F)(F)F | 96 | 23 | 51
CC(C)CNCc1cccc(-c2cccc(CNCCCN3CCN(C)CC3)c2)c1.O=C(O)C(F)(F)F | 88 | 7 | 5
CN(C)c1ccc(-c2csc(C(=O)NCC3CCN(CC4CCCCC4)C3)c2)cc1.O=C(O)C(F)(F)F (stereo unspecified) | 86 | 28 | 35
O=C(Nc1cc(Cl)cc(Cl)c1)c1cc(Cl)c(=O)n(Cc2ccc(Cl)cc2)c1 | 89 | 57 | 7
CCN(CC)C(=O)C1CCCN(C(=O)Nc2cc(C(F)(F)F)cc(C(F)(F)F)c2)C1 (stereo unspecified) | 86 | 98 | 0
NCCNc1ccc([N+](=O)[O-])cc1C(=O)Nc1cccc(C(F)(F)F)c1 | 94 | 33 | 1
COc1ccc(CNCc2cccc(-c3ccc(-c4nc5cc(C(F)(F)F)ccc5[nH]4)cc3)c2)cc1.O=C(O)C(F)(F)F | 100 | 95 | 23
COc1nc(Nc2cccc(C)c2)nc(OC)n1 | 94 | 0 | 46
N#Cc1ccc(CN2CCCN(Cc3cccc(NC(=O)c4ccc(-c5ccccc5)cc4)c3)CC2)cc1.O=C(O)C(F)(F)F | 88 | 12 | 33
Cc1cc(NC(=O)Nc2ccc3ccn(C)c3c2)c2ccccc2n1 | 100 | 69 | 11
O=C(c1ccc(F)c(F)c1)N1CCOC(CCN2CCC(c3ccccc3)CC2)(c2ccc(Cl)c(Cl)c2)C1 (stereo unspecified) | 89 | 75 | 51
CC(C)[C@H](NC(=O)c1ccc(O)c(-c2cccc(C(F)(F)F)c2)c1)C(=O)NC1CCCc2ccccc21 (stereo partly specified) | 82 | 25 | 2
O=C(Nc1cccc(-c2csc(-c3nc4ccccc4[nH]3)c2)c1)c1cc(=O)c2ccccc2[nH]1 | 98 | 39 | 41
Cc1cccc2nc(-c3ccc(-c4cccc(NC(=O)CCc5c[nH]cn5)c4)cc3)[nH]c12 | 100 | 14 | 13
CC(C)CCCC(C)(C)NC[C@@H](O)[C@H](Cc1ccccc1)NC(=O)c1cccc(OCC2CC2)c1 | 96 | 91 | 99
C[C@H](Cc1ccc(C[C@@H](C)NCC(O)c2cc(Cl)c(N)c(Cl)c2)cc1)NCC(O)c1cc(Cl)c(N)c(Cl)c1 (stereo partly specified) | 98 | 50 | 26
Cc1cc(N2CCCC2)nc(Nc2ccc(NC(=O)c3ccccc3F)cc2)n1 | 98 | 44 | 36
